The whole screen tested about 330,000 compounds, of which about 300 (0.091%) were called active. Not shown: some 4% with an inconclusive outcome. The list comes from a sample in which actives are over-represented; it also holds similar structures and randomly drawn compounds. Values without a mark were called inactive. Calls come from the whole dose curve; as a rule, active = well fitted inhibition curve with a large enough effect; inconclusive = small, poorly fitted or top-dose-only effect, or effect the other way, or another doubt; inactive = no such curve, though single readings can be large or run the other way.
Each compound was assayed against Lysosomal acid glucosylceramidase (Homo sapiens) (UniProt P04062) (assay: qHTS Assay for Inhibitors and Activators of N370S glucocerebrosidase as a Potential Chaperone Treatment of Gaucher Disease). Conditions: N370S GC spleen homogenate, 4MU-glucoside fluorescence; series mostly up to 59.4 µM; activity change, negative = inhibition: at the top concentration.
From the text: NIH Chemical Genomics Center [NCGC]
NIH Molecular Libraries Probe Production Centers Network [MLPCN]
Assay Submitter (PI): Wei Zheng
Glucocerebrosidase (GC) catalyzes the hydrolysis of beta-glucocerebroside to glucose and ceramide in lysosomes. Mutations in the glucocerebrosidase gene result in Gaucher disease, an autosomal recessive lysosomal storage disorder. Many of the mutations encountered in patients with Gaucher disease are missense alterations that may cause misfolding, decreased stability and/or mistrafficking of this lysosomal protein. […] These inhibitors include iminosugar analogs and three non-iminosugar inhibitors identified from a previous HTS of 62,000 compounds with the wild type recombinant enzyme. However, the enhancement of enzyme activity by the chaperone action of an enzyme inhibitor must be balanced against the direct inhibition of the enzyme. An enzyme activator could also function as a chaperone by binding to the enzyme and helping to correct its misfolding and mistrafficking. While activators for GC have not yet been identified, they may have better therapeutic potential than inhibitors. Therefore the discovery and development of chemical activators may provide a new strategy for the chaperone therapy.
We have optimized a new assay using N370S mutant GC derived from the spleen of a Gaucher patient. […] In addition, the MLPCN compound library has expanded, which increases the chance of finding new and better probes.
NCGC Assay Protocol Summary:
This is a fluorogenic enzyme assay with 4-methylumbelliferyl-beta-D-glucopyranoside as the substrate and N370S glucocerebrosidase from human spleen homogenate as the enzyme preparation. Upon the hydrolysis of this fluorogenic substrate, the resulting product, […] which can be detected by a standard fluorescence plate reader. Data were normalized to the controls for basal activity (without enzyme) and 100% activity (with enzyme). The AC50 values were determined from concentration-response data modeled with the standard Hill equation.
Assay buffer: 50 mM citric acid (titrated with potassium phosphate to pH 5.0), 100 mM potassium chloride, 10 mM sodium chloride, 1 mM magnesium chloride, 0.01% Tween-20.
1536-well assay protocol:
(1) Add 2 ul/well of spleen homogenate (27 ug final)
(2) Add 23 nL compounds in DMSO solution. The final titration was 0.5 nM to 58 uM.
(3) Add 2 ul of substrate (1 mM final)
(4) Incubate at 37C for 40 min.
(5) Add 2 ul stop solution (1M NaOH and 1M Glycine mixture, pH 10)
(6) Detect the assay plate in a ViewLux plate reader (PerkinElmer) with Ex=365 nm and Em=440nm.
Keywords: Glucocerebrosidase, beta-glucosidase, Gaucher Disease, pharmacological chaperone, chaperone therapy, high throughput screening, glucocerebrosidase inhibitor, MLSMR, MLSCN, NIH Roadmap, qHTS and NCGC
With O=c1cc(-c2ccc(O)cc2)oc2c([C@@H]3O[C@H](CO)[C@@H](O)[C@H](O)[C@H]3O)c(O)cc(O)c12 the “activity change, negative = inhibition” value was -9.49%. In the case of Oc1ccc(O)c2c(O)cccc12, the “activity change, negative = inhibition” value is reported as -3.42%. For COc1ccc(N(CC(=O)NC2CCCCCCC2)S(=O)(=O)c2c(C)nn(C)c2C)cc1, the “activity change, negative = inhibition” value was 1.78%. With CCc1ccc(CN(C)C(C)C(=O)Nc2ccc(S(=O)(=O)N3CCCC3)cc2)cc1 (centres undefined) the “activity change, negative = inhibition” value was -12.1%. COc1cc(C(=O)OCC(=O)NC23CC4CC(CC(C4)C2)C3)cc(OC)c1OC was tested, and the “activity change, negative = inhibition” value was -2.45%. In the case of Cc1ccc(-c2cccc([C@H]3[C@@H]4C=CC[C@@H](C)[C@@H]4C(=O)N3Cc3ccccc3)c2)cc1, the “activity change, negative = inhibition” value is reported as 7.79%. For CCOC(=O)Cc1csc(SCC(=O)Nc2ccc(C)cc2F)n1, the “activity change, negative = inhibition” value was -2.81%. Cc1csc(SCC(=O)N(c2ccccc2)C(C)C)n1 was tested, and the “activity change, negative = inhibition” value was -6.31%. O=[N+]([O-])c1ccc(N=Cc2c(O)ccc3ccccc23)cc1 was tested, and the “activity change, negative = inhibition” value was 1.71%. With CCOc1[nH]n(-c2ccc(Cl)cc2)c(=O)c1C=Nc1ccc(O)cc1 the “activity change, negative = inhibition” value was -12.7%. With c1cncc(CNc2ccnc(-c3ccc4c(c3)OCO4)n2)c1 the “activity change, negative = inhibition” value was -11.9%. In the case of Cc1ccccc1CN1C(=O)c2ccccc2Sc2ccc(C(=O)NCCCN3CCOCC3)cc21, the Potency is reported as 11.2 µM (active). In the case of COc1cccc(N(CC(=O)NC2CCCCCC2)S(=O)(=O)c2ccccc2)c1, the “activity change, negative = inhibition” value is reported as -0.1%. CCC(C)C(N=C1NS(=O)(=O)c2ccccc21)C(=O)N1CCC(C)CC1 (centres undefined) was tested, and the “activity change, negative = inhibition” value was 2.41%. CC1CCCC(NC(=O)c2cc(-c3ccncc3)nc3ccccc23)C1C (centres undefined) was tested, and the “activity change, negative = inhibition” value was -3.85%. For COc1ccc(N(CC(=O)NC2CCCCC2)S(=O)(=O)c2c(C)[nH]c(=O)[nH]c2=O)cc1, the Potency was 3.98 µM (active). With CSc1ccccc1NC(=O)COC(=O)CCCOc1ccc(C)cc1 the “activity change, negative = inhibition” value was -19.4%. With CCOc1ccc(N(CC(=O)NCCc2ccc(F)cc2)S(=O)(=O)c2ccccc2)cc1 the “activity change, negative = inhibition” value was -4.73%. With CCOc1ccc(N(CC(=O)NCc2ccc(OC)cc2)S(=O)(=O)c2c(C)noc2C)cc1 the “activity change, negative = inhibition” value was 5.25%. For Cc1ccc(C)c(NC(=O)CN(C)C(=O)c2ccc3ncsc3c2)c1, the “activity change, negative = inhibition” value was -14.8%. In the case of CC(=O)c1ccc(OCCCC(=O)Nc2ccc(C)c(S(=O)(=O)N3CCOCC3)c2)cc1, the “activity change, negative = inhibition” value is reported as 0.719%. For O=C1CN(Cc2ccccc2)S(=O)(=O)c2ccccc21, the “activity change, negative = inhibition” value was -5.5%. CCCCN(CC(=O)Nc1cccc(S(=O)(=O)N2CCCC2)c1)Cc1nc2ccccc2c(=O)[nH]1 was tested, and the “activity change, negative = inhibition” value was 12.9%. With CC1(C)OC(C(O)(c2ccccc2)c2ccccc2)C(C(O)(c2ccccc2)c2ccccc2)O1 (centres undefined) the activity change, negative = inhibition was -1.37% [at 12.8 µM]. For COc1cc(C2C(C#N)=C(C)NC3=C2C(=O)CC(C)(C)C3)ccc1O (centres undefined), the Potency was 10 µM (active). With C#CCOCCOCCOCCNc1nc(N2CCN(C(=O)CCCCCCCCCCNC(=O)Cn3cc(CCCCCN)nn3)CC2)nc(N2CCN(C(=O)CCCCCCCCCCNC(=O)[C@H](CO)n3cc(CCCSC)nn3)CC2)n1 the “activity change, negative = inhibition” value was -28%. CC(=O)c1ccc(N2CCN(C(=O)c3ccc(Cl)c(S(=O)(=O)NC4CC4)c3)CC2)c(F)c1 was tested, and the “activity change, negative = inhibition” value was -16.3%. In the case of CCOc1ccc(N(CC(=O)Nc2cccc(OC)c2)S(C)(=O)=O)cc1, the “activity change, negative = inhibition” value is reported as 2.19%. For O=C(C1CC(=O)N(C2CCCC2)C1)N1CCN(c2cccc(C(F)(F)F)c2)CC1 (centres undefined), the “activity change, negative = inhibition” value was -9.54%. In the case of C#CCOCCOCCOCCNc1nc(N2CCN(C(=O)Cn3cc(CCCCN)nn3)CC2)nc(N2CCN(C(=O)[C@H](CCCCN)n3cc(CCC(=O)O)nn3)CC2)n1, the “activity change, negative = inhibition” value is reported as -0.601%. For COc1ccc2[nH]cc(CCNc3ncnc4ccc(-c5ccc(C(=O)N(C)C)cc5)cc34)c2c1, the “activity change, negative = inhibition” value was -20.6%. For CC(C)C[C@@H](CC(=O)N[C@@H](CCC(=O)O)CC(=O)O)NC(=O)[C@@H]1CCCC[C@H]1NC(=O)C[C@@H](NC(=O)C[C@H](CO)NC(=O)[C@@H]1CCCC[C@H]1N)C(C)C, the “activity change, negative = inhibition” value was -2.87%. With CC[C@H](C)[C@H](NC(=O)[C@@H](N)CCC(=O)O)C(=O)N[C@@H](CC(C)C)C(=O)N[C@@H](CC(=O)O)C(=O)N[C@H](C(=O)N1CCC[C@H]1C(=O)N[C@@H](CO)C(=O)N[C@H](C(=O)O)[C@@H](C)O)C(C)C the “activity change, negative = inhibition” value was -6.74%. In the case of CCn1c(=O)c(=O)n(CC)c2cc(N3CCCCC3)c(NC(=O)c3ccc(Cl)cc3)cc21, the “activity change, negative = inhibition” value is reported as 3.98%. CCCN(c1ccc(C(C)C)cc1)S(=O)(=O)c1c(C)[nH]c(=O)[nH]c1=O was tested, and the “activity change, negative = inhibition” value was -1.77%. For Cc1cccc(N2CCN(S(=O)(=O)c3ccc4[nH]c(=O)c(=O)[nH]c4c3)CC2C)c1 (centres undefined), the Potency was 12.6 µM (active). With N#CCC(=O)Nc1ccc(C(=O)OCC(=O)Nc2sc3c(c2C#N)CCCC3)cc1 the “activity change, negative = inhibition” value was -1.92%. With O=C(NCc1ccco1)O[C@@H]1C(=O)c2cc(Br)ccc2O[C@H]1c1ccc2c(c1)OCO2 the “activity change, negative = inhibition” value was 0.0082%. CC(=O)CC(C)C was tested, and the “activity change, negative = inhibition” value was 4.41%. O=c1c(O)c(-c2ccc(O)cc2)oc2ccccc12 was tested, and the “activity change, negative = inhibition” value was 21%. With COc1ccc(-c2ccc(C3C4C=CCCC4(C)C(=O)N3Cc3ccccc3)c(F)c2)cc1OC (centres undefined) the “activity change, negative = inhibition” value was 2.67%. For CCOc1ccc(N(CC(=O)NC2CCCCCC2)S(=O)(=O)c2c(C)[nH]c(=O)[nH]c2=O)cc1, the Potency was 2.51 µM (active). In the case of CN1CCN(c2ncc3nc(-c4ccc(Cl)cc4)c(=O)n(-c4ccccc4)c3n2)CC1, the “activity change, negative = inhibition” value is reported as -18.9%. With COc1cc(OC)c2c(c1C(CCN1CCCCC1)c1ccc(N(C)C)cc1)OC(=O)CC2c1ccc(N(C)C)cc1 (centres undefined) the “activity change, negative = inhibition” value was -10.2%.
Potency is the fitted concentration of half-maximal effect.
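Throughout, for activity change, negative = inhibition: 0% = full enzyme activity and -100% = no enzyme basal.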
